Measurements as given in PMC4552634, “A New Set of Chemical Starting Points with Plasmodium falciparum Transmission-Blocking Potential for Antimalarial Drug Discovery” (PLoS ONE, 2015).
About 3,200 (25%) of roughly 13,000 compounds showed an effect of 50% or more. The list shows a part of the results.

These compounds were tested on P. falciparum stage V gametocytes. Settings: 48 h, 5 µM; inhibitor.
Design: BacTiter-Glo ATP luminescence viability of purified stage V gametocytes in 384-well plates, per cent inhibition versus DMSO

Row | Structure (SMILES) | % Inhibition [%]
1 | COc1ccccc1CCNc1nc(C)cc(N[C@@H](CC(C)C)C(=O)NCCc2ccccc2)n1 [TCMDC-134807] | 30.27
2 | COc1ccc(NC(=O)c2ccc(-c3cc(NC(=O)c4ccnc(N5CCCC5)c4)ccc3C)s2)cc1N1CCN(C)CC1 [TCMDC-136373] | 32.31
3 | N#Cc1ccc2c(c1)CCN(CCC1CCC(NC(=O)c3cc4ccccc4[nH]3)CC1)CC2 (centres unmarked) [TCMDC-139633] | -57.67
4 | CCN(CC)CCN(Cc1ccc(-c2ccc(C(F)(F)F)cc2)nc1)C(=O)Cn1c(SCc2ccc(F)cc2)nc(=O)c2sccc21 [TCMDC-140573] | 27.02
5 | Cc1cc(NC(=O)c2ccco2)ccc1OC1CCN(Cc2ccc(C#N)cc2)CC1 [TCMDC-133956] | 24.43
6 | Cc1ccc2nc(-c3cc(-c4ccc(OCc5ccccc5)cc4)cnc3N)[nH]c2c1 [TCMDC-135839] | -50.65
7 | CCC(CC)n1c(COC)cc2c3c(N)nc(N)nc3ccc21 [TCMDC-137313] | -40.93
8 | Cc1cc(N(C)C)nc(Nc2ccc(NC(=O)c3ccc(F)cc3)cc2)n1 [TCMDC-124723] | 5.364
9 | CCNc1cc(C)nc(Nc2ccc(F)cc2)n1 [TCMDC-134008] | 39.4
10 | C=CCN(C(=O)c1ccc(Cl)c([N+](=O)[O-])c1)c1nc(-c2ccccc2)cs1 [TCMDC-124436] | 137
11 | CCCCCCOc1ccc(C(=O)NCCC2CCN(CCCCCNC(=O)C=Cc3ccc(Cl)c(Cl)c3)CC2)cc1 [TCMDC-139569] | 13.58
12 | Nc1nccc2ccc(Oc3ccncc3)cc12 [TCMDC-136517] | 51.03
13 | NC1=NC(CCc2ccccc2)N(c2ccccc2)C(N)=N1 (stereo not drawn) [TCMDC-131292] | 10.89
14 | COc1cc(Br)c(S(=O)(=O)n2cc(CN3CCC(N)CC3)c3cc(Cl)ccc32)cc1OC [TCMDC-136384] | 95.22
15 | CC(=O)Nc1nc(C(=O)Nc2cccc(-c3ccc4c(cnn4CC4CC4)c3)c2)cs1 [TCMDC-133147] | 49.64
16 | COC1(C)Oc2ccc3cccc([N+](=O)[O-])c3c2C1=O (centres unmarked) [TCMDC-131378] | -5.605
17 | Cc1ccc2nc3c(cc(C(=O)NCCc4ccccc4)c(=N)n3CCCOC(C)C)c(=O)n2c1 [TCMDC-125408] | -18.91
18 | CC(C)C[C@@H](C(=O)Nc1ccc(Cc2ccc(NC(=O)[C@H](CC(C)C)N(C)C(=O)OC(C)(C)C)cc2)cc1)N(C)C(=O)OC(C)(C)C [TCMDC-131871] | 6.615
19 | O=C(NC1CCN(Cc2ccccc2)CC1)c1ccc(-c2nc3cc(F)c(F)cc3[nH]2)s1 [TCMDC-140452] | 7.821
20 | O=c1cc(N2CCCNCC2)c(Cl)nn1Cc1ccc(NS(=O)(=O)c2ccc(Oc3ccccc3)cc2)cc1 [TCMDC-141692] | 2.781
21 | COCCOc1cc(C)c(C2CCN(CCCCNC(=O)c3ccc(NC(=O)c4ccc(Cl)cc4)cc3)CC2)cc1C [TCMDC-138344] | 7.769
22 | NC(N)=Nc1nc(-c2cccc(NC(=O)NCC(c3ccccc3)c3ccccc3)c2)cs1 [TCMDC-139555] | -30.72
23 | COc1cc(NC(=O)C(c2ccc(Cl)cc2)C(C)C)cc(OC)c1OC (centres unmarked) [TCMDC-125118] | 82.24

Row | Structure (SMILES) | % Inhibition [%]
24 | CCOc1ccccc1C(=O)N1CCc2cc3nccc(N4CCN5CCC[C@H]5C4)c3cc21 [TCMDC-140042] | 21.16
25 | O=C(/C=C/c1ccc(Cl)c(Cl)c1)N1CCC(CN2CCC(c3c[nH]c4cc5c(cc34)OCO5)CC2)CC1 [TCMDC-139838] | -10.77
26 | O=C(Nc1cc(C(F)(F)F)cc(C(F)(F)F)c1)c1cc(Cl)ccc1O [TCMDC-125465] | 22.2
27 | Cc1cccc2[nH]c(-c3cccc(-c4cccc(NC(=O)c5cccnc5)c4)c3)nc12 [TCMDC-136927] | 36.77
28 | c1ccc2c(c1)CN(Cc1cc3ccccc3[nH]1)CC1(CCN(Cc3c[nH]c4cnccc34)CC1)O2 [TCMDC-133376] | 66.92
29 | CCCCCCC(C)c1cc(OCCN(CC)CC)c2c(c1)OC(C)(C)C=C2c1ccncc1 (centres unmarked) [TCMDC-131641] | 78.51
30 | NC(=O)C1CCN(Cc2cccc(-c3ccc(-c4nc5ccc(C(F)(F)F)cc5[nH]4)cc3)c2)CC1 [TCMDC-132691] | -22.66
31 | CN(C)CCOc1cc(NC(=O)Nc2cccc([N+](=O)[O-])c2)ccc1I [TCMDC-139158] | 11.15
32 | COc1ccc(OCCON)cc1 [TCMDC-123473] | 14.77
33 | Nc1c(Cl)cc(C(O)CNCCCCCOCCCc2ccc(O)c3ncccc23)cc1Cl (stereo not drawn) [TCMDC-132088] | 115.2
34 | C=CCNC(=O)C(C)c1ccc2cc(OC)ccc2c1 (stereo not drawn) [TCMDC-132021] | 24.74
35 | N#Cc1ccc2c(c1)CCN(CCC1CCC(NC(=O)/C=C/c3cc(Br)cs3)CC1)CC2 (centres unmarked) [TCMDC-139841] | -33.15
36 | COc1ccccc1C1CCN(C2CCC(NC(=O)/C=C/c3cc(F)cc(F)c3)CC2)CC1 (stereo not drawn) [TCMDC-133492] | -91.94
37 | NC(N)=Nc1ccc(OCCCCCOc2ccc(N=C(N)N)cc2Br)c(Br)c1 [TCMDC-137543] | 77.55
38 | CCCCCCCCCn1c(NCc2cc(Cl)ccc2O)nc2ccccc21 [TCMDC-123817] | -10.34
39 | CCc1ccc(S(=O)(=O)Nc2ccc(CCN3CCC(N4CCCCC4)CC3)cc2)cc1 [TCMDC-134089] | 86.75
40 | O=C(/C=C/c1ccc(Cl)c(Cl)c1)N1CCC(CN2CCC(c3c[nH]c4ccccc34)C(O)C2)CC1 (stereo not drawn) [TCMDC-139825] | -12.75
41 | CCCCOP(=O)(COc1ccc(CCN(CC(O)COc2cccc3[nH]c4ccccc4c23)CC(O)COc2cccc3[nH]c4ccccc4c23)cc1)C1CCCCC1 (centres unmarked) [TCMDC-139016] | 44.85
42 | CC1(C)NC(N)=NC(=N)N1OCc1nc(N)nc(Nc2ccccc2)n1 [TCMDC-131613] | 27.92
43 | Cc1cc(NN=CC=Cc2ccccc2)c2ccccc2n1 [TCMDC-142074] | -83.64
44 | O=C(Nc1ccc(N2CCCN(Cc3cccc(F)c3)CC2)cc1)c1ccc(F)cc1 [TCMDC-135020] | -31.48
45 | Cc1cc(C(=O)CN2C(=O)NC3(CCOc4ccccc43)C2=O)c(C)n1Cc1ccc(F)cc1 (centres unmarked) [TCMDC-125246] | -0.05637
46 | CCCCN1CCN(CCCCNc2c3ccccc3nc3ccccc23)CC1 [TCMDC-137569] | 97.88

Row | Structure (SMILES) | % Inhibition [%]
47 | CC(=O)c1c[nH]c2ccc(/C=C/C(=O)NC3CCC(CCN4CCc5ccc(C#N)cc5CC4)CC3)cc12 (stereo not drawn) [TCMDC-139781] | 8.041
48 | CCCCCCN1CCC(NCc2ccc(C)cc2)CC1 [TCMDC-141667] | -37.31
49 | N#Cc1ccc(-c2ccc(C(=O)NCCCCN3CCC(c4cn(CCO)c5ccccc45)CC3)cc2)cc1 [TCMDC-138836] | -28.51
50 | O=C(N[C@@H](Cc1ccccc1)C(=O)NC1CCCCC1)c1ccc(O)c(-c2ccc(Cl)c(Cl)c2)c1 [TCMDC-140824] | 35.45
51 | CC[C@H]1CN2CC[C@H]1C[C@H]2[C@H](O)c1cc(-c2ccc3ccccc3c2)nc2ccc(OC)cc12 [TCMDC-141213] | 91.14
52 | Nc1ncc(-c2ccc(NC(=O)Nc3cc(C(F)(F)F)ccc3F)cc2)c(N)n1 [TCMDC-133420] | 7.471
53 | CN(C)CCN(C)Cc1ccc(-c2ccc3c(Nc4ccc(Oc5ccccc5)cc4)ccnc3c2)o1 [TCMDC-138400] | 100.2
54 | C(=Cc1ccccc1)C=NNc1ccnc2ccccc12 [TCMDC-142061] | -65.55
55 | CCCCOc1ccc(C(O)C(CN2CCCCC2)c2ccccc2)cc1 (centres unmarked) [TCMDC-124252] | 4.712
56 | CC(Cc1ccc(OCCN2CCN(c3ccccc3)CC2)cc1)NCC(O)c1cccc(Cl)c1F (centres unmarked) [TCMDC-131531] | 24.37
57 | CCOC(=O)c1ccc(NC(=O)N[C@@H](Cc2ccccc2)C(=O)NC2CCN(Cc3ccc(O)cc3)C2)cc1 (stereo partly drawn) [TCMDC-140502] | -28.76
58 | CCc1cn2c3c(cc(C(=O)N[C@@H](Cc4cc(F)cc(F)c4)[C@H](O)CNC4CCCCC4)cc13)N(C)S(=O)(=O)CC2 [TCMDC-135672] | 90.03
59 | N=c1c2c(n(Cc3cccc(Cl)c3)c3c1CCC3)CCCC2 [TCMDC-125614] | 24.77
60 | COc1cccc(-c2csc(C(=O)NCC3CCN(Cc4ccc(C(C)(C)C)cc4)C3)c2)c1 (stereo not drawn) [TCMDC-134447] | 100.1
61 | COc1ccc2nccc([C@@H](O)CN3CCC(NC(=O)C(c4cccs4)N4CCN(c5ccc(F)cc5)CC4)CC3)c2c1 (stereo partly drawn) [TCMDC-141100] | 25.13
62 | O=C(/C=C/c1ccc(Cl)c(Cl)c1)N1CCC(CN2CCC(Cc3cc4ccccc4[nH]3)CC2)CC1 [TCMDC-140231] | 13.2
63 | Cc1cccc(OC2CCN(c3ncc(C(=O)NCCCN4CCCC4=O)cc3Cl)CC2)c1 [TCMDC-134057] | 81.53
64 | CCN1CCN(CCCNc2ccnc3cc(Cl)ccc23)CC1 [TCMDC-137588] | 6.527
65 | COc1ccc(CNCc2cccc(-c3cccc(-c4nc5ccccc5[nH]4)c3)c2)cc1 [TCMDC-132716] | -25.62
66 | CS(=O)(=O)Cc1ccc(Nc2nccc(NC3CCN(c4nccc(C(F)(F)F)n4)CC3)n2)cc1 [TCMDC-134397] | 7.117
67 | CCN1CCN(c2cc(C)c3cc(NC(=O)c4ccc(C(C)(C)C)cc4)ccc3n2)CC1 [TCMDC-125579] | -38.88
68 | CC1(C)N=C(NC(=O)c2cc([N+](=O)[O-])cc([N+](=O)[O-])c2)N=C(N)N1OCc1cccc2ccccc12 [TCMDC-131584] | -17.03
